Screening data deposited in PubChem BioAssay by National Center for Advancing Translational Sciences (NCATS).
Menin-MLL FL inh: inhibitors of human menin-MLL interaction, wild-type MLL peptide; Fluorescence polarization, fluorescein-MLL peptide displacement from menin; FP activity change, % at 61.4 µM; 290,000 tested, under 10 active; active = well fitted curve in the direction sought with a large enough effect in the polarisation, not every such curve was filed as active; inconclusive = small, poorly fitted or top-dose-only effect, or effect the other way, or a change in a side signal; inactive = no such curve, though single readings can be large or run the other way; the % refers to the polarisation; note: % of control where 0% means no effect
TRPV1 potentiator: potentiators of human vanilloid receptor 1 (TRPV1) | Q8NER1 | TRPV1-expressing cells, Fluo-8 calcium influx, capsaicin EC20 potentiation | potentiation, % at 8.33 µM | 320,000 compounds, 0.02% hits | AID 540277; in the data active = potentiation above about 80%; inconclusive = between about 30% and that limit; note: 0% is about no effect
Target sequence (Q8NER1 whole entry, looked up): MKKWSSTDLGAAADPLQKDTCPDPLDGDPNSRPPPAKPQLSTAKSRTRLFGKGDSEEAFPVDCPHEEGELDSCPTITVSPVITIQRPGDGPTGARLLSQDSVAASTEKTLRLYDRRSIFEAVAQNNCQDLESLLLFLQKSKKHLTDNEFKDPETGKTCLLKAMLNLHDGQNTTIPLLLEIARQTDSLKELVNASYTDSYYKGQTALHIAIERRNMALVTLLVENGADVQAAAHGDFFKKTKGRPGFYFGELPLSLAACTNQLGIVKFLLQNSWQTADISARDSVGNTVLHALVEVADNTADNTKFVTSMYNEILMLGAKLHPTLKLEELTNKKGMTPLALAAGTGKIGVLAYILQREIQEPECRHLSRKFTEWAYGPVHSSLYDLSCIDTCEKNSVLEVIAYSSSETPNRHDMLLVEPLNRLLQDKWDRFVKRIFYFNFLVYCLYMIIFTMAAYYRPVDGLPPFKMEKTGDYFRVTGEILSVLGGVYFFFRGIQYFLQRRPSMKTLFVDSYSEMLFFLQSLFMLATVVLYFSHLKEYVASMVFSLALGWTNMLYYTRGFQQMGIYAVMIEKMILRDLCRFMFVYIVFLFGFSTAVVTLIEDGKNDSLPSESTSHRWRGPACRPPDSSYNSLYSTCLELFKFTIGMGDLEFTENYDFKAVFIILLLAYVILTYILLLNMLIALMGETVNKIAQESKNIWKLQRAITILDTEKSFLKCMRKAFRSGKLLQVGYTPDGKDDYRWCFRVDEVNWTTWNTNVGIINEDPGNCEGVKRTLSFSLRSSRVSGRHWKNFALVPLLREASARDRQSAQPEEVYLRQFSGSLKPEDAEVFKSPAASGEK
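TRPV1-expressing cells were cultured overnight at 35.5C and loaded with Fluo-8 calcium dye for 40 to 90 min at room temperature. After a 10 s baseline, compound was added and calcium influx was read kinetically for 3 min (ex 480/em 520 nm).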
MLL CXXC-DNA inh: MLL CXXC-DNA interaction inhibition. Q03164. MLL-CXXC / FITC-HOXA9 DNA fluorescence polarization. Potency, µM (series often up to 115 µM), for inactives: at the highest dose activity change, negative = inhibition, hits mostly inhibitors. 290,000 compounds, 0.037% hits. AID 2662; active = well fitted inhibition curve with a large enough effect in the polarisation, with a control signal flat, not every such curve was filed as active; inconclusive = small, poorly fitted or top-dose-only effect, or effect the other way, or a change in a side signal; inactive = no such curve, though single readings can be large or run the other way; the % refers to the polarisation; note: potency is the fitted concentration of half-maximal effect
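Purified MLL-CXXC (added from a 7 uM solution) was preincubated 5 min at ambient with pinned compounds in 50 mM Tris-HCl pH 7.5, 50 mM NaCl, 1 mM DTT, 0.05% BSA. Fluorescein-labeled HOX-A9 DNA (50 nM solution) followed, 30 min, then polarization read.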
TRPV1 ag: human TRPV1 agonism. AID 540275. 320,000 compounds, 0.19% hits. TRPV1-expressing cells, Fluo-8 calcium influx, agonist mode. activation, % at 8.33 µM; in the data active = activation above about 80%; inconclusive = between about 30% and that limit; note: 0% is about no effect
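TRPV1-expressing cells were cultured overnight at 35.5C and loaded with Fluo-8 calcium dye for 40 to 90 min at room temperature. After a 10 s baseline, compound was added and calcium influx was read kinetically for 3 min (ex 480/em 520 nm).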
Menin-MLL TR inh: menin-MLL binding inhibition, Texas Red mutant peptide; O00255; Menin + Texas Red MLL mutant peptide, fluorescence polarization; Potency, µM (series often up to 61.6 µM), inactives show at the top dose FP activity change, negative = inhibition, most hits filed as inhibitors; 270,000 compounds, 0.23% hits; active = well fitted inhibition curve with a large enough effect in the polarisation, with a control signal flat, not every such curve was filed as active; inconclusive = small, poorly fitted or top-dose-only effect, or effect the other way, or a change in a side signal; inactive = no such curve, though single readings can be large or run the other way; the % refers to the polarisation; note: potency is the fitted concentration of half-maximal effect; % of control where 0% means no effect
* marks the source's active call; other numbers are inactive results; ? = inconclusive; . = no result given; [ ] = another dose, or the depositor's remark. In the library only some 0.32% were active in any assay of this set; here they are far more common.

SMILES | Menin-MLL FL inh | TRPV1 potentiator | MLL CXXC-DNA inh | TRPV1 ag | Menin-MLL TR inh
CC(C)=CCC[C@](C)(O)C1CC[C@]2(C)[C@@H]1CC[C@@H]1[C@@]3(C)CCC(=O)C(C)(C)[C@@H]3CC[C@]12C (some centres not stated) | -2 | . | . | . | -22%
Cc1ccc(/C=C2\SC(N3CCCCC3)=NC2=O)cc1 | 0 | -2 | -1% | ? | -9%
CCOc1cc(N2CCOCC2)c(OCC)cc1NC(C)C(=O)N1CCN(CC)CC1 (configuration not stated) | 0 | 0 | 17% | 1 | 32µM*
O=C(NCCc1ccc(Cl)cc1)c1cc2ccccn2n1 | 0 | -29 | -8% | 87* | .
CCCN1C=CC(=C/C=C(\C#N)C(=O)OCC)C=C1 | ? | -12 | ? | ? | 17%
CC[C@@H](C)[C@H](CNC)NC[C@@H](Cc1cccc2ccccc12)NCCc1cccc(C(F)(F)F)c1 | 1 | -2 | 127% | 6 | 32µM*
COc1[nH]c(/N=C/c2ccccc2)c(C#N)c1C#N | ? | 12 | 8% | 2 | 11µM*
CC(C)C[C@H](NC(=O)[C@H](CC(C)C)NC(=O)[C@H](CCC(N)=O)NC(=O)[C@H](CO)NC(=O)[C@@H]1CCCN1C(=O)[C@H](CO)NC(=O)[C@H](CO)NC(=O)[C@@H](NC(=O)[C@H](Cc1cnc[nH]1)NC(=O)[C@H](CCC(=O)O)NC(=O)[C@H](Cc1ccc(O)cc1)NC(=O)[C@H](CCCCN)NC(=O)[C@H](CCC(N)=O)NC(=O)[C@H](Cc1ccc(O)cc1)NC(=O)[C@H](CC(=O)O)NC(=O)[C@@H](NC(=O)[C@@H]1CCCN1C(=O)[C@H](CC(=O)O)NC(=O)[C@H](CC(N)=O)NC(=O)[C@H](CC(=O)O)NC(=O)CNC(=O)[C@H](CC(=O)O)NC(=O)[C@@H]1CCCN1C(=O)[C@H](CCC(N)=O)NC(=O)[C@H](Cc1ccc(O)cc1)NC(=O)[C@H](C)NC(=O)[C@H](Cc1c[nH]c2ccccc12)NC(=O)[C@H](Cc1ccccc1)NC(=O)[C@@H](NC(=O)[C@@H](N)CO)[C@@H](C)O)[C@@H](C)O)[C@@H](C)O)C(=O)N[C@@H](C)C(=O)N1CCC[C@H]1C(=O)NCC(=O)N[C@@H](CC(=O)O)C(=O)N[C@@H](Cc1ccc(O)cc1)C(=O)O | 5 | . | . | . | 15%
O=C(Nc1ccc(F)cc1)c1cc2ccccc2o1 | -4 | -9 | 5% | 98* | 44%
CC1(C)Oc2ccc(/C=C/C(=O)N3CCOCC3)c(O)c2C(N2CCOCC2)C1O (configuration not stated) | 2 | 1 | 12% | 3 | -27%
CC(C)ON(C(C(=O)NO)C(C)C)S(=O)(=O)c1ccc(-c2ccccc2)cc1 (configuration not stated) | 0 | . | . | . | -12%
C(#Cc1ccccc1)C[N+]1(CC#Cc2ccccc2)CCCC1 | 4 | 2 | -1% | -2 | -12%
CC1=CC23C(=O)C(C=C(CO)[C@@H](O)[C@]2(O)[C@H]1O)[C@H]1[C@@H](C[C@H]3C)C1(C)C (some centres not stated) | -1 | . | . | . | -10%
O=C(Nc1cccc([N+](=O)[O-])c1)c1ccc(-c2ccccc2)cc1 | . | 17 | 21% | 87* | -12%
Cc1nc2ccccc2oc1=O | -2 | . | . | . | -1%
CCOC(=O)[C@H]1[C@H]2COc3ccc(OC)cc3[C@@H]2N2C(=O)c3cc(F)c(F)cc3NC(=O)[C@@]12C | . | ? | . | 92* | .
CCCCNC(=O)c1cn(CC)c2ccc(S(=O)(=O)N3CCCC3)cc2c1=O | -1 | -11 | 8% | ? | -9%
CCS(=O)(=O)N1CCC(C(=O)NC2CCCCCCC2)CC1 | 2 | -2 | 13% | 0 | 18%
Cc1ccc(C(=O)Nc2ccc(N3CCN(C)CC3)cc2)cc1 | 1 | 1 | -15% | 8 | 4%
CCCCNc1c(-c2ccc(OC)c(SC3CCCCC3)c2)nc2cc(C)ccn12 | . | 6 | . | 88* | .
O=C(CSc1nc2ccccc2s1)N1c2ccccc2Sc2ccc(Cl)cc21 | -4 | 3 | 23% | -2 | 20µM*
Fc1ccc(-[n+]2nc(Nc3ccccc3)sc2-c2c3ccccc3cc3ccccc23)cc1 | -5 | -17 | ? | -5 | ?
CCC(C)Sc1ccc([C@H]2N[C@@](CC(C)C)(C(=O)OC)[C@H]3C(=O)N(CC)C(=O)[C@@H]23)cc1 (some centres not stated) | . | 2 | . | 87* | .
COc1ccc(CCNCC(=O)Nc2ccc(OC(F)(F)F)cc2)cc1OC | 7 | -7 | -3% | ? | -7%
CCN(CC)c1ccc(C(=O)Nc2ccccc2)cc1[N+](=O)[O-] | -2 | -13 | 4% | 82* | ?
SMILES | Menin-MLL FL inh | TRPV1 potentiator | MLL CXXC-DNA inh | TRPV1 ag | Menin-MLL TR inh
CC(C)CN(CC(C)C)S(=O)(=O)N1CCC(C(=O)NC2CCCCCCC2)CC1 | 3 | 5 | -1% | 84* | -6%
COc1ccc(CC(=O)N2CCN(c3cccc(Cl)c3)CC2)cc1OC | -2 | -16 | 5% | 98* | 0%
COc1cccc(NS(=O)(=O)c2ccc(Br)s2)c1 | -1 | 3 | 6% | 89* | ?
CC(=O)c1c(O)cc(O)c(C(C)=O)c1O | 4 | -10 | -1% | -2 | .
Cc1cc(C)cc(-n2nnnc2SCC(=O)Nc2nc(-c3ccc(F)cc3)cs2)c1 | -1 | 9 | 23% | -2 | 35µM*
NC(CC(=O)Nc1ccc(Oc2cc(F)c(F)cc2Br)cc1)C(=O)O (configuration not stated) | -1 | . | . | . | 21%
COc1ccc(CC(=O)NCCCc2ccccc2)cc1OC | 1 | -22 | -12% | 105* | -21%
CC(C)n1cc(/C=C2/SC(=O)N(CC(=O)Nc3ccc4c(c3)OCO4)C2=O)c2ccccc21 | 2 | 0 | 14% | 1 | 7.9µM*
O=C(Cc1cccs1)Nc1nc2c(ccc3ccccc32)s1 | 5 | -5 | 13% | 81* | ?
COc1cc(C(=O)Nc2nc3ccc(S(=O)(=O)N4CCOCC4)cc3s2)cc(OC)c1OC | 8 | 28 | 16% | -3 | ?
CCN(CC)c1ccc(NC(=O)c2ccc3c(c2)OCO3)c(C)c1 | 0 | -20 | -3% | 82* | -7%
COC(=O)CSc1nnc(-c2ccc(NS(=O)(=O)c3ccccc3)cc2)o1 | -1 | -1 | -10% | 2 | -8%
